Compound activity as filed in PubChem BioAssay.
USP8 block: inhibitors of human USP8 deubiquitinase; inhibition, % at 20 µM; purified USP8, Ub-rhodamine cleavage fluorescence, 30 min; 4.2% of 47,000 active; P40818
USP7 block: human USP7 deubiquitinase inhibition | purified USP7, Ub-rhodamine cleavage fluorescence | Q93009 | 0.3% of 47,000 active | inhibition, % at 20 µM
UCHL1 inh: inhibitors of human UCHL1 deubiquitinase; purified UCHL1, Ub-rhodamine cleavage fluorescence; inhibition, % at 20 µM; 0.2% of 47,000 active
OTUD3 inh: blocks human OTUD3 ubiquitin-rhodamine cleavage; Q5T2D3; purified OTUD3, Ub-rhodamine fluorescence, 2 h; inhibition, % at 25 µM; 0.7% of 47,000 active
USP10 inh: blocks human USP10 ubiquitin-rhodamine cleavage; Q14694; purified USP10, Ub-rhodamine fluorescence, 60 min; inhibition, % at 20 µM; 1.1% of 47,000 active; AID 1645856
Active calls of the source: *. A selection: hits, their analogues and other compounds. The true share with any hit is near 5%. No stated cut-off is given here; in the data, active means inhibition above about 30%; inactive means the rest.

SMILES | USP8 block | USP7 block | UCHL1 inh | OTUD3 inh | USP10 inh
O=C(c1ccnnc1)N1CC[C@@H]2CN(Cc3ccc(Cl)cc3)S(=O)(=O)[C@@H]2CC1 | 10 | -5 | 3 | 15 | 4
COc1cccc(-c2ocnc2C(=O)Nc2c(C)cccc2C)c1 | 3 | 5 | 3 | 5 | 2
Cc1noc(C)c1-c1ccc(S(=O)(=O)Nc2ccc(C#N)cc2)cc1 | 31* | 1 | 1 | 19 | 8
COc1cccc(CN2CCC3(CC2)CN(C(C)=O)Cc2ccccc2O3)c1OC | -15 | 0 | -2 | -3 | -2
O=C(COc1ccc(N2CC(C(=O)NCc3ccccc3)CC2=O)cc1)Nc1ccc(F)cc1 (stereo not drawn) | 64* | 26 | 8 | 12 | 22
O=C(COc1ccc(N2CC(C(=O)NCc3ccc4c(c3)OCO4)CC2=O)cc1)Nc1ccc(Cl)cc1 (stereo not drawn) | 25 | 22 | 4 | 10 | 38*
COC(=O)c1ccc(C2c3[nH]c4ccccc4c3C[C@@H]3C(=O)N(c4ccc5c(c4)OCCO5)C(=O)N23)cc1 (stereo partly drawn) | 5 | 8 | 1 | 23 | 48*
CCCCN(C)C(=O)c1cc2c(=O)n3cccc(C)c3nc2n1Cc1ccccc1 | 4 | 4 | 6 | 21 | 7
Cc1cc(C)nc(Nc2cncc(C3CCCN(C(=O)c4cccnc4)C3)n2)n1 (stereo not drawn) | 2 | 4 | -3 | -18 | -4
CCCOc1ccc(C(=O)Nc2ccc(S(=O)(=O)Nc3cc(C)nc(C)n3)cc2)cc1 | -2 | -3 | 1 | 57* | 0
COc1ccccc1N1CC(C(=O)Nc2ccc3c(c2)OCO3)CC1=O (stereo not drawn) | 4 | -13 | -4 | -8 | -1
COc1ccc(C)cc1NC(=O)C(NS(=O)(=O)c1cccc2cccnc12)C(C)C (stereo not drawn) | 15 | 3 | -1 | -10 | -2
Cc1nn(C)cc1C(C(=O)NC1CCCCC1)N(C(=O)CN1C(=O)c2ccccc2S1(=O)=O)c1ccc2c(c1)OCO2 (stereo not drawn) | 16 | 19 | 12 | 4 | 40*
Cc1ccc(CNC(=O)Cc2nnc(-c3cnccn3)o2)cc1C | 2 | 0 | -2 | 0 | 2
CCc1ccccc1NC(=O)N1CCCC(CN2CCc3ccccc3C2)C1 (stereo not drawn) | 11 | 0 | -1 | 9 | -1
COc1ccc(NC(=O)Cn2c(=O)n(CCC(=O)NCc3ccccc3)c(=O)c3sccc32)cc1Cl | 19 | 20 | 4 | 5 | 49*
CSc1ncccc1C(=O)OCc1ccc(Cl)c(Cl)c1 | 13 | 8 | 1 | 2 | 10
NC(=O)C1CCN(Cc2nc(-c3ccc(Cl)cc3)no2)CC1 | 12 | 3 | 0 | 10 | -2
O=C(CN(Cc1ccccc1)S(=O)(=O)c1ccc(Cl)cc1)Nc1ccc(N2CCOCC2)cc1 | 37* | -2 | 0 | -2 | 2
Cc1ccc(S(=O)(=O)Nc2ccc(S(=O)(=O)Nc3ccc(F)cc3)cc2)cc1 | 11 | 3 | 7 | 8 | 8
CC(C)CC(=O)Nc1cc(F)c2nc(N3CCOCC3)ccc2c1 | 80* | -6 | 5 | -7 | -8
Cc1nnc(NC(=O)C(=O)c2cc(C)n(-c3ccc(Cl)cc3)c2C)s1 | 41* | 6 | 5 | 7 | 2
O=C(Nc1ccc2nc3n(c(=O)c2c1)CCCC3)Nc1ccc(F)cc1F | 0 | -3 | -1 | -10 | 0
O=S1(=O)[C@@H]2CCN(Cc3ccccc3)CC[C@@H]2CN1Cc1ccc(Cl)cc1 | -32 | -9 | -7 | -68 | -2
O=C(COC(=O)c1ccc2c(c1)OCO2)Nc1ccc2[nH]c(=O)[nH]c2c1 | 6 | 10 | 3 | 24 | 19
SMILES | USP8 block | USP7 block | UCHL1 inh | OTUD3 inh | USP10 inh
Cc1ccc(-c2c(NC(=O)c3cccs3)n(C)c3ccccc3c2=O)cc1 | 32* | 9 | 6 | 9 | 16
COc1cccc(-c2cncc(C3CCN(C(=O)c4cnccn4)CC3)n2)c1 | 17 | 2 | 3 | 14 | 0
O=C(c1c(F)cccc1F)N1CC2CCCN2c2ccc(C(F)(F)F)cc21 (stereo not drawn) | 34* | 11 | 5 | 14 | -1
C=C[C@]1(C)CC[C@]2(C)[C@@H](C1)[C@@H](O)C[C@H]1[C@]3(C)CCC[C@@]12OC3=O | 0 | 0 | -1 | -3 | 38*
CCCCCn1c(SCC(=O)CC(=O)OCC)nc2cc(C(=O)NCc3ccco3)ccc2c1=O | 63* | -4 | -6 | -6 | 7
COc1cccc(CNC(=O)CCCc2nnc3c(=O)n(-c4cccc(F)c4)ccn23)c1 | 2 | 2 | 0 | 2 | -3
CC(C)(C)c1ccc(C(=O)OCC(=O)Nc2ccc3c(c2)OCO3)cc1 | 12 | 9 | 3 | 7 | 2
O=C(c1n[nH]c2c1CCN(Cc1ccoc1)C2)N1CCOCC1 | -18 | 5 | 2 | 12 | 3
O=C1COC2(CCN(C(=O)C3(c4ccc(F)cc4)CCCC3)C2)CN1c1ccccc1 (stereo not drawn) | 6 | 1 | 2 | 2 | 0
Cc1cccc(C)c1NC(=O)CN1C(=O)C2CCCC2=Nc2ccccc21 (stereo not drawn) | 7 | 4 | 2 | 6 | 21
